High-throughput results from PubChem BioAssay.
In the library only some 9.3% were active in any assay of this set; here they are far more common.
SMN2 splice enh: enhancers of SMN2 splice variant expression. HEK293 SMN2-luciferase splicing reporter, luminescence, 30-36 h. Potency, µM (series often up to 46.1 µM), without a hit: at the top dose activity change, positive = activation, actives largely listed as activators. actives 2.8% (n = 210,000); also: % of control where 0% means no effect; nearly all actives have a fitted effect of over 55% in size
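HEK293 cells carry an SMN2 […]–luciferase reporter in which exon 7 inclusion puts luciferase in frame. Cells were plated 10-12 h before compound addition, then incubated 30-36 h at 37C. ONE-Glo luminescence was read; sodium butyrate at 4.5 mM final served as control.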
Rab9 prom act: activates the Rab9 promoter | Huh7 Rab9 promoter-luciferase reporter, luminescence, 24 h | Potency, µM (highest dose often 9.22 µM), without a hit: top-dose activation, negative = inhibition, usual class: activators | actives 2.8% (n = 320,000); also: % of control where 0% means no effect; nearly all actives have a fitted effect of over 60% in size
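Steps: seed 1500 Huh7 Rab9-luc cells per well, rest 2 h at 37 °C; add compound in DMSO; incubate 24 h; add luciferase reagent, 10 min ambient; read luminescence.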
NPC1 promoter act: activates the NPC1 promoter; AID 485313; actives 2.4% (n = 320,000); Potency, µM (doses to about 9.22 µM), without a hit: at the highest dose activation, most hits filed as activators; Huh7 NPC1 promoter luciferase reporter, 24 h; also: % of control where 0% means no effect; nearly all actives have a fitted effect of over 60% in size
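Stable NPC1-promoter luciferase Huh7 line; cpd (DMSO) 24 h, 37 °C, 5% CO2; Amplite luciferase reagent 10 min RT; luminescence readout. qHTS format.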
ELG1 genotox: inducers of genotoxicity in HEK293T ELG1-luciferase cells. HEK293T ELG1-luciferase reporter, luminescence, 16 h. Potency, µM (titrated, usually from 46 µM), for inactives: at the highest dose activity change, positive = activation, actives largely listed as activators. actives 1.3% (n = 330,000). AID 504466; also: % of control where 0% means no effect; nearly all actives have a fitted effect of over 60% in size
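DMSO vehicle served as control against compound-treated ELG1-luciferase HEK293T cells; exposure lasted 16 hr at 37 °C and 5% CO2, followed by ONE-Glo luminescence detection after 30 min.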
ELG1 DNA repair: ELG1-dependent DNA repair inhibition; actives 2.3% (n = 330,000); HEK293T ELG1-luciferase reporter, luminescence, 16 h; DNA damage induced by 5-fluorouridine; Potency, µM (doses to about 46.1 µM), for inactives: top-dose activity change, negative = inhibition, most hits filed as inhibitors; also: % is scaled to controls: 0 for no effect and ±100 for the full control effect; nearly all actives have a fitted effect of over 55% in size
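5-Fluorouridine DNA damage + compound/DMSO, 2,000 cells/well, 16 h, 37 °C/5% CO2. ONE-Glo, 30 min RT, luminescence. Readout = decrease in reporter signal.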
FLuc counter: counter-screen for miR-21 project: firefly luciferase inhibitors or activators; P08659; Potency, µM (series often up to 57.5 µM), for the others: at the top dose activity change, negative = inhibition, usual class: inhibitors; actives 6.9% (n = 360,000); purified FLuc, Km substrates, luminescence inhibition; AID 588342;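 also: plate controls were vehicle for no effect and reference inhibitor for full effect; nearly all actives have a fitted effect of over 55% in size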
Target sequence (P08659 whole entry, looked up): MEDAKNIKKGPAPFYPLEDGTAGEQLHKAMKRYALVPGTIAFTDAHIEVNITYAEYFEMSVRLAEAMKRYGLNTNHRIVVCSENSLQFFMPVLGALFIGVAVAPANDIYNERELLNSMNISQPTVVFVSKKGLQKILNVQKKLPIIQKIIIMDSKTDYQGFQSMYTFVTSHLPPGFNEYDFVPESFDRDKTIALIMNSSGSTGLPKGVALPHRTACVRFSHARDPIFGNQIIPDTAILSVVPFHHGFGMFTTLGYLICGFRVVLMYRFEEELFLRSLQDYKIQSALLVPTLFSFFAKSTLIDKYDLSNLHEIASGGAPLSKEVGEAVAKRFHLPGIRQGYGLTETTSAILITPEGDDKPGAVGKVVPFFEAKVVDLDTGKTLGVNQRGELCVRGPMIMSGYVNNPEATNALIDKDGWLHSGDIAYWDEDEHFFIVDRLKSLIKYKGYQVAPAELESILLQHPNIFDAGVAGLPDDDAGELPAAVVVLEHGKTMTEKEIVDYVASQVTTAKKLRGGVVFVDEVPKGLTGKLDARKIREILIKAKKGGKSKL
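Purified P. pyralis luciferase (10nM final) with 10uM D-luciferin and 10uM ATP (Km levels) in 50mM Tris acetate pH 7.5, 10mM Mg acetate, 0.01% Tween-20, 0.05% BSA; qHTS 6-point titration, ~60 µM downward; luminescence read.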
* hit, by the source's call; ? = inconclusive; / = no result shown; [ ] = dose if it differs, or a comment. Calls follow the shape of the dose curve; as a rule, active = well fitted curve in the direction sought with a large enough effect; inconclusive = small, poorly fitted or top-dose-only effect, or another doubt; inactive = no such curve, though single readings can be large; an effect the other way counts as inactive or inconclusive. Potency is read from the fitted curve at half-maximal effect.

SMILES	SMN2 splice enh	Rab9 prom act	NPC1 promoter act	ELG1 genotox	ELG1 DNA repair	FLuc counter
O=C(CSc1ncc(-c2ccccc2)n1CC1CCCO1)N1CCCCC1 (centres undefined)	-23%	2%	10%	9%	0%	-2%
COc1cc2ccccc2cc1C(=O)Nc1nccs1	/	?	3.2µM*	12%	?	8.5µM*
O=C(O)c1ccccc1C(=O)N1CCN(Cc2ccc3c(c2)OCO3)CC1	/	2%	-5%	0%	9%	-2%
Nc1ccccc1SSc1ccccc1N	/	6%[1.84 µM]	0%	10%	?	11µM*
CCCCN(C)C(=O)C1CCN(c2ccc(S(=O)(=O)N3CCOCC3)cc2[N+](=O)[O-])CC1	/	1%	3%	-7%	-11%	-2%
CS(=O)(=O)N1CCc2cc(-c3csc(NC(=O)Cc4ccccc4)n3)ccc21	-99%	-9%	-3%	-6%	18µM*	?
Cc1ccc(/C=C/C(=O)c2c(C)nc3ccccn23)cc1	?	1.4µM*	?	16%	?	1.1µM*
COc1ccc(CCNC(=O)Cn2nnc(-c3cccs3)n2)cc1OC	-19%	11%	-3%	-2%	0%	0%
COc1ccc(C(=O)/C=C/Nc2ccc(C)cn2)cc1OC	11µM*	1.6µM*	2.2µM*	?	?	8.5µM*
COCCn1c(C)cc(O)c(C(c2ccc(F)cc2)N2CCC(C)CC2)c1=O (centres undefined)	/	/	/	/	/	-7%
Cc1onc(-c2ccccc2Cl)c1C(=O)NC(=S)NCc1cccnc1	12%	-2%	-3%	6%	-2%	-1%
CCc1ccc(CN2CCc3nc(Nc4ccccc4)ncc3C2)cc1	/	/	/	/	/	-5%
CCC(C)NS(=O)(=O)c1ccc(OCC(=O)NCc2ccc3c(c2)OCO3)cc1 (centres undefined)	9%	-3%	-5%	-10%	?	0%
CCN(CC)c1ccc(/C=C/C(=O)c2cccnc2)cc1	3%	-1%	0%	-6%	23µM*	-1%
Cc1cccc(C2c3[nH]c4ccccc4c3CCN2Cc2cccn2-c2ncccn2)c1 (centres undefined)	20µM*	?	1%	-6%	?	-19%
Cc1nc2nc(-c3ccc(Cl)cc3)[nH]n2c(=O)c1Cc1ccccc1	?	27%	?	?	?	3µM*
O=C1C(Nc2ccccc2)=CC(=O)c2ncccc21	-114%	/	/	/	/	/
COc1ccc(-c2noc(N3CCN(c4ccc(Cl)cc4)CC3)n2)cc1OC	/	/	/	/	/	-2%
COc1ccc(/C=C2\C(=O)N(Cc3ccc(F)cc3)CC(=O)N2Cc2ccccc2)cc1	-27%	3%	-4%	-4%	?	-2%
CCCCN(C)c1ncnc2c1cnn2-c1cccc(Cl)c1	/	/	/	/	/	2.7µM*
O=C(Cc1nc2ccccc2[nH]1)c1ccc([N+](=O)[O-])cc1	/	?	3.2µM*	?	?	15µM*
C/C(=N\NC(=O)COc1ccc(C)cc1C(C)C)c1ccc(-n2ccnc2)cc1	9%	14%	6%	-2%	-16%	1.9µM*
O=c1oc(-c2cccs2)nc2sc3c(c12)CCCC3	?	4%	15%	1%	?	2.4µM*
Fc1cc(F)c2nc(Nc3nc4cc5c(cc4s3)OCO5)sc2c1	18µM*	?	?	?	?	?
Cc1ccc(OCc2cc(C(=O)N3CC4C[C@@H]5CC3C[C@H](C4)C5)no2)cc1C	/	1.4µM*	3.5µM*	?	?	8.5µM*
SMILES	SMN2 splice enh	Rab9 prom act	NPC1 promoter act	ELG1 genotox	ELG1 DNA repair	FLuc counter
O=C(NCc1ccccc1)c1ccc(CSc2nc3cccnc3n2Cc2ccccc2F)cc1	/	/	/	/	/	-14%
COCCOC(=O)c1c(NC(=O)CN2CCOCC2)sc(C(N)=O)c1C	22%	-1%	-3%	9%	-7%	6%
Cc1sc2nc3n(c(=O)c2c1C)Cc1ccccc1-3	14µM*	?	26%	?	?	3.8µM*
Cc1ccc(C(=O)CSc2nc(-c3ccccc3)nc3c2CCCC3)cc1C	-11%	/	/	/	/	-12%
CC(C)C(=O)N1CCN(c2ccccc2NC(=O)c2ccc(C#N)cc2F)CC1	-16%	-3%	6%	-3%	-12%	-6%
N/C(=N\OC(=O)c1cccc(F)c1)c1cccc([N+](=O)[O-])c1	/	21%	26%	?	?	1.5µM*
CC(C)C(=O)Nc1nnc(S(=O)(=O)N2CCc3ccccc32)s1	/	-5%	-1%	5%	0%	-1%
O=C(c1cc(COc2ccccc2)on1)N1CCCC(OCc2cccnc2)C1 (centres undefined)	/	0%	-4%	-6%	-3%	3%
CN(c1ccccc1)S(=O)(=O)c1cccc(C(=O)NCCc2ccc(O)c(O)c2)c1	5%	-31%	-23%	-3%	?	-6%
N#C/C(=C/c1ccc(N2CCOCC2)o1)C(=O)Nc1ccccc1	14µM*	2µM*	2µM*	?	?	2.7µM*
Cc1cccc(-n2ncc3c(N(C)Cc4ccccc4)ncnc32)c1	/	3.5µM*	4µM*	?	?	2.4µM*
COc1ccc(C(=O)Nc2ccc(N3CCCCCC3)cc2)cc1S(=O)(=O)N1CCOCC1	/	-24%	-9%	-6%	21µM*	?
CC(O)C(=O)N/N=C/c1cccc2ccccc12 (centres undefined)	43%	-2%	-3%	-1%	?	-15%
O=S(=O)(c1ccc2ccccc2c1)N1CCCOC1	-12%	0%	-1%	0%	-1%	3%
CCOC(=O)N1CCc2c(sc(NC(=O)C3=COCCO3)c2C(N)=O)C1	/	9%	-3%	1%	-3%	11µM*
Cc1nc2ccc(NC(=O)c3ccc(Cl)c(NC(=O)c4cccs4)c3)cc2s1	12%	-2%	4%	1%	-20%	13µM*
COc1ccc2oc(=O)c(C(=O)NCc3ccccc3)cc2c1	/	-2%	2%	1%	2%	3%
COc1ccc(-n2nc(C(=O)N3CCCC(C)C3)c3c4ccccc4n(C)c3c2=O)cc1 (centres undefined)	1%	/	/	/	/	-7%
Cc1sc(N/N=C/c2cccs2)nc1-c1ccccc1	-19%	?	18%	?	?	11µM*
COC(=O)c1nn(-c2ccc(OC)cc2)c(=O)cc1Oc1ccccc1	-1%	1%	1%	1%	7%	-1%
COC(=O)c1ccc(C(=S)N2CCOCC2)cc1	1%	3%	3%	0%	10%	9%
